A selection: hits, their analogues and other compounds. The true share with any hit is near 0.65%.
SARS PLP yeast = qHTS of Yeast-based Assay for SARS-CoV PLP; S. cerevisiae expressing SARS-CoV PLpro, growth rescue; Potency, µM (highest dose often 32.9 µM), for inactives: top-dose activity, positive = growth rescue, hits mostly activators; 330,000 compounds, 0.19% hits; also: potency is read from the fitted curve at half-maximal effect; 0% is about no effect; nearly all actives have a fitted effect of over 55% in size
NS1 inh = qHTS Assay for Inhibitors of Influenza NS1 Protein Function; AID 2326, 2010; Potency, µM (titrated, usually from 46.1 µM), for the others: top-dose activity, positive = more growth; 270,000 compounds, 0.4% hits; also: potency is read from the fitted curve at half-maximal effect; actives are rising curves; nearly all actives have a fitted effect of over 50% in size
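Recovery from NS1-induced slow growth read by OD600 in budding yeast switched to galactose assay medium (pH 6.0, -URA) at 1:100 dilution. Compound 23 nl per well; the matching strain lacking NS1 serves as control.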
AMA1 RON2 block = qHTS for Inhibitors of AMA1-RON; Towards Development of Antimalarial Drug Lead: Primary Screen. 360,000 compounds, 0.2% hits. Plasmodium falciparum AMA1 (3D7) - RON2 peptide interaction. AID 720542, 2013. Potency, µM (top dose mostly 58.2 µM), inactives show at the highest dose activity change, negative = inhibition, hits mostly inhibitors. AlphaScreen AMA1-biotinylated RON2 peptide binding; active = well fitted inhibition curve with a large enough effect; inconclusive = small, poorly fitted or top-dose-only effect; inactive = no such curve, though single readings can be large or run the other way;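 also: potency is read from the fitted curve at half-maximal effect; 0% = vehicle wells and -100% = peptide control; nearly all actives have a fitted effect of over 45% in size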
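AMA1 (3D7) with his tag at 25 nM final met compounds first, then biotinylated RON2 peptide at 25 nM; detection used donor plus acceptor beads, 10 µg/mL apiece, read by AlphaScreen after 30 min at room temperature.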
Flu NS1 inh = Assay for Inhibitors of Influenza NS1 Protein Function: Hit Validation; shares compounds with NS1 inh; influenza NS1 function cell assay, 15-point titration; activity change, negative = inhibition, % at 32.9 µM; 1,400 tested, under 10 active; AID 492980, 2010; also: 0% is about no effect
An asterisk follows results filed as active; [ ] = remark or other dose. Unless noted, calls follow the shape of the full dose curve.

For O=C(O)/C=C\c1c2ccc(=O)c(O)c-2oc2c(O)c(O)ccc12 the results were NS1 inh 10%.
`CN(Cc1ccc(Cl)s1)C(=O)CSc1nnc(C2CC2)n1C1CC1` gave SARS PLP yeast -10% and AMA1 RON2 block 2%.
Cc1cc(=O)oc2cc(O)c(CN(C)CC(=O)O)cc12 was read as NS1 inh 0%.
For O=C(CCN1C(=O)C2CC=C(Cl)CC2C1=O)NCc1ccccc1 (configuration not stated) the results were SARS PLP yeast 33%, NS1 inh 2%[9.22 µM] and AMA1 RON2 block 10%.
`O=C(NCCCN1CCCC1=O)c1ccccc1OCc1ccc(Cl)cc1Cl` gave SARS PLP yeast 1% and AMA1 RON2 block -2%.
`Cc1ccc(NC(=O)CSc2nnc(-c3ccco3)c(-c3ccco3)n2)cc1` gave SARS PLP yeast inconclusive, NS1 inh -5% and AMA1 RON2 block -15%.
`COc1cc(C(C(=O)NC2CCCCC2)N(C(=O)c2snc(C(N)=O)c2N)c2ccc(C)cc2)ccc1O` (configuration not stated) gave SARS PLP yeast 2%, NS1 inh inconclusive, AMA1 RON2 block -5% and Flu NS1 inh -14.
CCOC(=O)CSc1nc2ccc(N3CCOCC3)cc2c(=O)n1Cc1ccccc1 was read as SARS PLP yeast 5%, NS1 inh 1µM*, AMA1 RON2 block 77% and Flu NS1 inh 5.
For O=c1cc(CO)oc(C(Nc2ccccn2)c2cccc(F)c2)c1O (configuration not stated) the results were SARS PLP yeast 1%, NS1 inh 19% and AMA1 RON2 block 1%.
COc1ccccc1-n1c(SCC(=O)N2CCCC2)nc2cccnc21 was read as SARS PLP yeast 1%, NS1 inh 2µM*, AMA1 RON2 block -13% and Flu NS1 inh -4.
Screening CC(=O)c1cccc(NC(=O)C2CC(=O)N(C3CCCC3)C2)c1 (configuration not stated) returned SARS PLP yeast 5% and AMA1 RON2 block 10%.
Screening Cc1nn(C)cc1/C=N\NC(=O)c1csc2c1CCCC2 returned SARS PLP yeast 4%, NS1 inh inconclusive, AMA1 RON2 block 11% and Flu NS1 inh 2.
Cc1ccc(NC(=O)/C(=C\c2ccc([N+](=O)[O-])cc2)NC(=O)c2ccccc2)cc1 was read as SARS PLP yeast 2%, NS1 inh -4% and AMA1 RON2 block 6%.
Screening O=c1ccn([C@@H]2O[C@H](CO)[C@@H](O)[C@H]2O)c(=O)[nH]1 returned SARS PLP yeast inconclusive, NS1 inh 13µM*, AMA1 RON2 block -6% and Flu NS1 inh inconclusive.
Cc1ccc(Cl)cc1NS(=O)(=O)c1cn(C)nc1C was read as SARS PLP yeast 5%, NS1 inh -5% and AMA1 RON2 block -1%.
Screening O=C1CSCN1c1cc(Cl)ccc1Cl returned SARS PLP yeast 0%, NS1 inh inconclusive, AMA1 RON2 block -5% and Flu NS1 inh 9.
Screening CCc1noc(C)c1C(=O)Nc1cc(S(=O)(=O)N(CC)CC)ccc1N1CCOCC1 returned SARS PLP yeast -4% and AMA1 RON2 block 11%.
Screening Cn1cc(S(=O)(=O)NC[C@H]2O[C@@H](n3ccc(=O)[nH]c3=O)[C@H](O)[C@@H]2O)cn1 returned AMA1 RON2 block 4%.
C=CCn1c(-c2oc3nc(-c4ccccc4)cc(-c4ccccc4)c3c2N)n[nH]c1=S was read as SARS PLP yeast -15%, NS1 inh 1.1µM*, AMA1 RON2 block 60% and Flu NS1 inh -7.
COc1ccc(-c2cc3c(c4c2ccn4C)C2CCC3C2)cc1F (configuration not stated) was read as AMA1 RON2 block -24%.
For COc1ccc(C2Nc3ccccc3C(=O)N2Cc2ccco2)cc1COc1ccc(NC(C)=O)cc1 (configuration not stated) the results were SARS PLP yeast 8%, NS1 inh 13µM*, AMA1 RON2 block -16% and Flu NS1 inh 10.
For O=C1c2ccccc2C(=O)N1OCCCN1C(=O)c2ccccc2S1(=O)=O the results were AMA1 RON2 block 3%.
For CCc1ccccc1Nc1nn2c(=O)c3ccc(C(=O)NCc4cccs4)cc3nc2s1 the results were SARS PLP yeast 1%.
For COc1ccc(N2CCN(C(=O)c3cn(C)c(=O)c4c3c3ccccc3n4C)CC2)cc1 the results were SARS PLP yeast 10%, NS1 inh -7% and AMA1 RON2 block -28%.
`O=C(c1[nH]c(C(F)(F)F)nc1-c1ccccc1)N1CCN(c2c(Cl)cncc2Cl)CC1` gave AMA1 RON2 block 3%.
Screening Cc1nn(-c2ccccc2)c2c1C(c1ccc([N+](=O)[O-])cc1)N1C(=N2)C(=O)Nc2ccccc21 (configuration not stated) returned SARS PLP yeast 14%, NS1 inh 10µM*, AMA1 RON2 block -2%[2.32 µM] and Flu NS1 inh 7.
O=C(CSc1nnc(-c2cccs2)n1-c1ccccc1)NCC1CCCO1 (configuration not stated) was read as NS1 inh -6% and AMA1 RON2 block -25%.
`CC(=O)Nc1ccc(C(=O)OCc2ccc(Br)cc2)cc1` gave SARS PLP yeast -69%, NS1 inh -28% and AMA1 RON2 block -2%.
CC(=O)NC12CC3CC(C1)CC(C(=O)N1CCN(S(=O)(=O)c4cccc([N+](=O)[O-])c4)CC1)(C3)C2 was read as AMA1 RON2 block 3%.
For O=C(Cc1ccccc1)NCC(=O)N/N=C/c1ccc(C(=O)O)cc1 the results were SARS PLP yeast 1%, NS1 inh 0% and AMA1 RON2 block 1%.
`COc1ccc(Nc2nc(-c3sc(N)nc3C)cs2)cc1` gave SARS PLP yeast -2%, NS1 inh inconclusive and AMA1 RON2 block 70%.
For Cc1c(C(=O)N(Cc2ccc(N(C)C)cc2)CC2CCCO2)oc2ccccc12 (configuration not stated) the results were SARS PLP yeast -11%, NS1 inh -41% and AMA1 RON2 block inconclusive.
`COc1ccccc1N1CCN(C(=O)c2cccc(S(=O)(=O)N3c4ccccc4CC3C)c2)CC1` (configuration not stated) gave AMA1 RON2 block 22%[11.6 µM].

Screens: PubChem, National Center for Advancing Translational Sciences (NCATS)
